Screening results as filed in PubChem BioAssay.
Shown are actives, neighbours in structure and some others; about 8.7% of the full set was active somewhere.
AMA1 RON2 block – qHTS for Inhibitors of AMA1-RON; Towards Development of Antimalarial Drug Lead: Primary Screen | Potency, µM (highest dose often 58.2 µM), for inactives: top-dose activity change, negative = inhibition, usual class: inhibitors | hit rate 0.2% among 360,000 | Plasmodium falciparum AMA1 (3D7) - RON2 peptide interaction | AlphaScreen AMA1-biotinylated RON2 peptide binding | AID 720542, 2013;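 further: 0% = vehicle wells and -100% = peptide control; nearly all actives have a fitted effect of over 45% in size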
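AMA1 (3D7) with his tag at 25 nM final met compounds first, then biotinylated RON2 peptide at 25 nM; detection used donor plus acceptor beads, 10 µg/mL apiece, read by AlphaScreen after 30 min at room temperature.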
VACV mCherry inh – qHTS for Stage-Specific Inhibitors of Vaccinia Orthopoxvirus: mCherry Reporter Primary qHTS; Potency, µM (series often up to 36.5 µM), for inactives: top-dose activity change, negative = inhibition, hits mostly inhibitors; AID 720579, 2013; Vaccinia virus mCherry reporter infection, fluorescence; hit rate 0.63% among 310,000; calls by dose curve; tested in A549 cells; further: nearly all actives have a fitted effect of over 35% in size
Pf growth 96h – Primary qHTS for delayed death inhibitors of the malarial parasite plastid, 96 hour incubation; P. falciparum luciferase reporter growth, 96 h; AID 504834, 2011; hit rate 6.9% among 320,000; Potency, µM (doses to about 28.7 µM), inactives show at the highest dose activity change, negative = inhibition, most hits filed as inhibitors
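Erythrocytes infected with luciferase-expressing P. falciparum were dispensed at 2% hematocrit and 0.05% parasitemia (final), then incubated with compounds 96 hours at 37 C in 5% CO2. Luminescence after detection reagent addition reported growth.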
Pf growth 48h – Primary qHTS for delayed death inhibitors of the malarial parasite plastid, 48 hour incubation | P. falciparum luciferase growth in erythrocytes, 48 h | AID 504832, 2011 | hit rate 5.9% among 310,000 | Potency, µM (highest dose often 28.7 µM), without a hit: at the top dose activity change, negative = inhibition, hits mostly inhibitors
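Luciferase-expressing P. falciparum in infected erythrocytes (2% hematocrit, 0.1% parasitemia final) in RPMI 1640/0.5% Albumax were exposed to compound for 48 hours at 37 C, 5% CO2; growth read as luminescence.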
Vaccinia Venus – qHTS for Stage-Specific Inhibitors of Vaccinia Orthopoxvirus: Venus Reporter Primary qHTS; Vaccinia virus Venus reporter expression, fluorescence; Potency, µM (doses to about 36.5 µM), without a hit: at the top dose activity change, negative = inhibition, most hits filed as inhibitors; hit rate 0.46% among 330,000; AID 720580, 2013; calls by dose curve; tested in A549 cells; further: nearly all actives have a fitted effect of over 30% in size
The depositor's hits bear a star; i = inactive; ? = inconclusive; / = not tested or not shown; [ ] = dose if it differs, or a comment. Unless noted, the call rests on the fitted dose curve; in most records, active means well fitted curve in the direction sought with a large enough effect; inconclusive means small, poorly fitted or top-dose-only effect, or another doubt; inactive means no such curve, though single readings can be large; an effect the other way counts as inactive or inconclusive. Unless noted, on the % scale 0 is the no-effect control and ±100 the full control effect; potency means the concentration at half of the fitted maximal effect.

SMILES | AMA1 RON2 block | VACV mCherry inh | Pf growth 96h | Pf growth 48h | Vaccinia Venus
COc1cccc(S(=O)(=O)NCc2ccc(C(=O)Nc3ccc(Cl)cc3)cc2)c1 | -3% | -25% | 1% | -9% | -22%
COc1ccc(Nc2c(-c3ccc(C)o3)nc3ccc(Cl)cn23)cc1 | / | -2% | / | / | 2%
O=C(Nc1cccc(S(=O)(=O)N2CCCCC2)c1)C1=NN(c2ccccc2)C(=O)CC1 | -11% | / | 6.6µM* | 5.2µM* | /
Cc1ccc2onc(CNC(=O)N(C)Cc3ccccc3)c2c1 | / | 3% | / | / | -2%
Cc1cc(C)c(S(=O)(=O)NCc2cccnc2)cc1C | -3% | / | 12µM* | ? | /
COc1ccc(NC(=O)CN2CCN(S(=O)(=O)c3cccs3)CC2)cc1Cl | 0% | / | 12µM* | ? | /
O=C(NC1CC(=O)N(c2ccc(Cl)cc2)C1)c1cccs1 (centres undefined) | / | -10% | / | / | -13%
CCOc1cccc2cc(-c3csc(NC(=O)CCC(=O)NCCN4CCCCC4C)n3)c(=O)oc12 (centres undefined) | -7% | 11µM* | ? | 401% | ?
COc1ccc(-c2cn3nc(N4CCCC(C(=O)Nc5cc(C)cc(C)c5)C4)sc3n2)cc1 (centres undefined) | / | -12% | / | / | -12%
Cc1cc2c(c(-c3nc4ccccc4s3)c1)OC(CNC(=O)c1occc1C)C2 (centres undefined) | / | -9% | / | / | 7%
Cc1ccc(-c2cnc(-c3ccncc3)o2)cc1 | -2% | / | / | -14% | /
O=C(CSc1n[nH]c(-c2ccccn2)n1)Nc1ccccc1F | ? | 28µM* | 10µM* | -11% | ?
CCCCCNc1nc2c(-c3ccccc3)nnn2c2ccccc12 | / | 4% | / | / | 6%
Cc1cccc(OCCNc2cc(N3CCN(CCO)CC3)ccc2[N+](=O)[O-])c1 | ? | 10µM* | 136% | ? | ?
O=S(=O)(c1ccc2nc(Nc3ccccc3)ccc2c1)N1CCCCC1 | 2% | -27% | ? | 10µM* | -24%
Cc1onc(-c2c(Cl)cccc2Cl)c1C(=O)N=S(C)(=O)c1ccccc1 (centres undefined) | -15% | -22% | 10µM* | ? | -19%
COc1ccccc1CNC(=O)c1cc(-c2ccccc2C)nn1CC1CC(c2cccnc2)=NO1 (centres undefined) | 0% | -9% | 4.7µM* | ? | -19%
COc1ccc(/C=C/C(=O)NC(C)C)cc1Br | 4% | / | ? | ? | /
CCn1c(SCC(=O)Nc2nc(-c3ccc(C)cc3)cs2)nnc1-c1ccccc1 | -4% | / | / | / | /
C/C(=N\OCc1nc2ccccc2c(=O)n1/N=C/c1cc(C)cc([N+](=O)[O-])c1O)c1ccccc1 | -1% | / | ? | 6.6µM* | /
Cc1cc(C(C)(C)C)oc1C(=O)N(CC(=O)NC1CCCC1)c1cccc(C(F)(F)F)c1 | -9% | ? | 12µM* | 9.3µM* | ?
O=C(Cn1cc2c(n1)CCCC2)NCc1cccs1 | 0% | / | 5.2µM* | / | /
COc1ccc(NC(=O)c2ccc3c(c2)nnn3C2CCCC2)cc1Cl | / | -10% | / | / | -16%
O=C(NCc1ccc(F)cc1)c1ccncc1 | -9% | / | 6.6µM* | -13% | /
COC(=O)[C@@]1(Cc2ccc(F)cc2)[C@H]2c3cc(C(=O)N4CCCC4)n(Cc4ccccc4)c3C[C@H]2CN1C(=O)c1ccccc1 | -20% | 4% | / | / | -15%
SMILES | AMA1 RON2 block | VACV mCherry inh | Pf growth 96h | Pf growth 48h | Vaccinia Venus
Cc1cc2c3c(c1C)C1(C(=O)N3C(C)(C)CC2C)C(C#N)=C(N)OC2=C1C(=O)CC(C)(C)C2 (centres undefined) | 6% | / | 9.3µM* | 13µM* | /
Cc1onc(-c2ccccc2Cl)c1C(=O)Nc1cccc2cccnc12 | -2% | ? | ? | 9.3µM* | -24%
Cc1cccc(NC(=O)c2sc3cccc(Cl)c3c2Cl)c1 | / | -11% | / | / | -6%
COC(=O)c1cc2n3ccccc3c(C)c(-c3ccccc3)c-2c1C(=O)OC | -14% | / | 9.3µM* | / | 77%
CCCCN(CC)CCCNC(=O)CCN1N=C(c2ccc(OC)cc2)CCC1=O | / | -3% | / | / | 1%
O=C(O)c1cc(-c2ccc3c(c2)OCO3)nc2ccccc12 | -3% | / | 8.3µM* | / | /
O=C(N[C@@H](Cc1ccccc1)C(=O)N[C@@H](Cc1ccccc1)C(=O)O)OCc1ccccc1 | 6% | -23% | 0% | 13% | 1%
CC1CCN(c2nc3ccccc3nc2C(C#N)C(=O)NC2CCCCC2)CC1 (centres undefined) | / | / | 8%[5.75 µM] | -7% | /
CCO[C@H]1OC(C(=O)N2CCN(Cc3ccc4c(c3)OCO4)CC2)=C[C@@H](C2CC2)[C@@H]1CCCO | 4% | i | 7.4µM* | ? | -11%
Cc1cc(N2CCN(c3cccc(C)c3C)CC2)n2nc(C)c(-c3ccc(Cl)cc3)c2n1 | / | 2% | / | / | -8%
O=C(CSc1nnc(C2COc3ccccc3O2)o1)Nc1nccs1 (centres undefined) | -34% | / | 1.3µM* | 1% | /
COc1ccccc1NC(=O)CC1Sc2ccc(C(F)(F)F)cc2NC1=O (centres undefined) | / | -16% | / | / | -2%
COc1cc2c3nnc(-c4ccc(F)cc4)c-3cn(Cc3ccccc3F)c2cc1OC | -7% | -23% | 0.74µM* | 0.37µM* | ?
COc1cccc(N(Cc2nnc3n2CCCCC3)C(=O)Nc2cccc(Cl)c2)c1 | / | -7% | / | / | -1%
CCOC(=O)C1=C(C)N=c2s/c(=C/c3ccc(OCC(=O)O)cc3)c(=O)n2C1c1cc(OC)c(OC)c(OC)c1 (centres undefined) | -25% | -17% | 0.74µM* | 1µM* | 11%
Cc1ccc(C(=O)OCC(=O)N(CCc2ccccc2)Cc2ccccc2)cc1S(=O)(=O)N1CCOCC1 | 3% | -17% | ? | ? | -12%
COc1cccc(/C=C/C(=O)OCC(=O)Nc2ccc(S(=O)(=O)N3CCCC3)cc2)c1 | -2% | -4% | 10% | 21% | -16%
Cc1cc(C)c(NC(=O)COC(=O)CSc2ccc(Br)cc2C)c(C)c1 | 7% | -2% | 13% | -16% | -12%
Cc1ccc(S(=O)(=O)N2CCN(c3nc(C(N)=O)nc4ccccc34)CC2)cc1 | / | -14% | / | / | -10%
O=C(NCc1ccco1)c1ccc2c(c1)N(Cc1ccc(F)cc1)C(=O)c1ccccc1S2=O (centres undefined) | / | -11% | / | / | -5%
Cc1nn(-c2ccccc2)c(OC(=O)C(C)(C)C)c1Sc1ccccc1 | / | -1%[7.34 µM] | / | / | -10%[7.34 µM]
COCc1cc(Sc2cccc(Cl)c2Cl)nc(-c2ccccc2)n1 | 47% | / | 12µM* | ? | -14%
COc1ccccc1-n1ccnc1SCC(=O)NCc1ccco1 | -1% | -7% | 10µM* | ? | 0%
CCOc1ccc(-c2nc(N)ncc2Oc2ccccc2Br)c(O)c1 | -6% | / | 3.3µM* | / | ?
Cc1cccc(NC(=O)CSCC(=O)Nc2cc(S(=O)(=O)N3CCOCC3)ccc2N2CCCC2)c1 | 5% | i | ? | ? | -12%
